Laboratory results: PubChem BioAssay (NCI)
The panel holds about 79,000 compounds, 15% with a hit somewhere; the sample as a whole holds those more often. Rule as the data show it: active = growth inhibition above about 70%; inactive = the rest. Where a SMILES comes first, the peptide text is derived from it. [ ]: non-standard residue; d: D form. The star is where a group is joined. Hyp = O=C(O)[CH]1C[CH](O)CN1; Cbz = O=C(OCc1ccccc1)*

Assays:
[1] = NCI Yeast Anticancer Drug Screen. Data for the rad50 strain (AID 155);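 also: 0% = growth of vehicle-only cultures of the same strain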; details: S. cerevisiae rad50 strain growth inhibition; at 50.0 µM; active compounds read high
Procedure, shortened: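 Vehicle-treated cultures provide the reference for the growth inhibition reported for compound-exposed, repair-deficient yeast.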

[2] = NCI Yeast Anticancer Drug Screen. Data for the mec2-1 strain (AID 157); details: S. cerevisiae mec2-1 strain, at 50.0 µM, active compounds read high
Procedure, shortened: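 mec2-1 yeast strain, carrying an alteration in DNA damage repair or cell cycle control, was exposed to compounds; growth inhibition was measured relative to vehicle-treated controls.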

[3] = NCI Yeast Anticancer Drug Screen. Data for the sgs1 mgt1 strain (AID 161);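 also: 0% = growth of cultures given vehicle only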; details: S. cerevisiae sgs1 mgt1 strain, at 50.0 µM, active compounds read high
Procedure, shortened: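 This yeast growth screen uses a strain with defined DNA-repair lesions; compound-treated growth is compared with vehicle-treated growth.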

[4] = NCI Yeast Anticancer Drug Screen. Data for the cln2 rad14 strain (AID 165);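 also: 0% = growth equal to vehicle treated cultures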; details: S. cerevisiae cln2 rad14 strain, at 50.0 µM, active compounds read high
Procedure, shortened: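 Yeast carrying cln2 and rad14 alterations (cell cycle control and DNA damage repair) were exposed to compounds. Growth inhibition was measured against vehicle-treated controls.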

[5] = NCI Yeast Anticancer Drug Screen. Data for the bub3 strain (AID 167); details: S. cerevisiae bub3 mutant strain, at 50.0 µM, active compounds read high
Procedure, shortened: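 Mutant yeast screening strain plus compound; vehicle-treated cultures serve as the 0% inhibition reference.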

[6] = NCI Yeast Anticancer Drug Screen. Data for the mlh1 rad18 strain (AID 175); details: S. cerevisiae mlh1 rad18 strain growth inhibition; at 50.0 µM; active compounds read high
Procedure, shortened: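 Growth inhibition of the yeast strain was measured after compound exposure and expressed relative to vehicle-treated controls. The strain carries defined defects in DNA damage repair.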

Measured: growth inhibition

Nc1ccc(C(=O)NCCCC(=O)O)cc1
inactive: [1] -1.85% | [2] 19.2% | [3] -1.75% | [4] 0.85% | [5] -3.75% | [6] -14.6%

O=C1NC(=O)C(=C/C=C/C=C\C2C(=O)NC(=O)NC2=O)C(=O)N1
inactive: [1] -15.1% | [2] -38.4% | [3] -10.1% | [4] 2.1% | [5] -23.1% | [6] -10.6%

NC(=O)CNC(=O)C1CC(O)CN1C(=O)C1CCCN1C(=O)OCc1ccccc1 (stereo not drawn) (Cbz-Pro-[Hyp]-Gly-NH2; configuration not given here)
inactive: [1] -3.9% | [2] 1.1% | [3] 1.55% | [4] 4.15% | [5] 9.45% | [6] 2.2%

COC(=O)/C(C#N)=C(/NCc1ccccc1)Nc1ccccc1
inactive: [1] 20.8% | [2] -13.1% | [3] -8.2% | [4] 11.4% | [5] 43.6% | [6] 21.4%

CCOC(=O)c1ccc(NC(=O)Sc2ccccc2C)cc1
inactive: [1] 5.55% | [2] 12.9% | [3] 11.3% | [4] 7.5% | [5] 28% | [6] 13.6%

O=C1C2=C(Nc3cc(Cl)ccc3N2)OC1c1ccc(C2OC3=C(Nc4ccc(Cl)cc4N3)C2=O)cc1 (stereo not given)
inactive: [1] -20.1% | [2] 11.2% | [3] -7.05% | [4] -33.5% | [5] -7.3% | [6] 17.8%

Cc1ccc(N=C2SC(c3ccc(C)cc3)(c3ccc(C)cc3)c3ccccc32)cc1
inactive: [1] -35% | [2] 11.2% | [3] -3.9% | [4] -4.75% | [5] -7.15% | [6] -16.1%

CCc1n[nH]c(=O)n1/N=C/c1c(O)ccc2ccccc12
inactive: [1] 0.45% | [2] 10.8% | [3] 1.05% | [4] 9.05% | [5] 6% | [6] 18.9%

CCN(CC)CCO/N=C(\c1ccccc1)c1ccccn1
inactive: [1] 4.6% | [2] -5.95% | [3] 16.9% | [4] -78.3% | [5] 10.7% | [6] 1.2%

N#CCCSC(=S)C1CCCCC1=N (stereo not given)
inactive: [1] -5.3% | [2] 0.8% | [3] 12.8% | [4] -112% | [5] -24.9% | [6] -2.25%

CN(CO)N=Nc1ccc(C(F)(F)F)cc1
inactive: [1] -6.05% | [2] -0.65% | [3] -10% | [4] -14.2% | [5] 13.2% | [6] 19.8%

N#CCCC1C(C#N)C2CC1C1C3C=CC(C3)C21 (stereo not given)
inactive: [1] 9.1% | [2] 11.2% | [3] 30.5% | [4] 28.5% | [5] -4.5% | [6] 26.2%

C=C1CN(C2=NCCO2)C1
inactive: [1] -17.6% | [2] -39.6% | [3] -5.65% | [4] -12.9% | [5] -13.6% | [6] 4.05%

COC(=O)C(=O)c1c(C(=O)OC)nc2[nH]n(-c3ccccc3)c(=O)c2c1Cc1ccccc1
inactive: [1] -5.85% | [2] 1.05% | [3] 1.6% | [4] -45.9% | [5] -37.5% | [6] 8.25%

COc1cc([N+](=O)[O-])ccc1NC(=O)C(Br)C(Br)c1ccccc1 (stereo not given)
inactive: [1] 11.7% | [2] -5.9% | [3] 10.6% | [4] -1.4% | [5] 12.5% | [6] 15.6%

O=[N+]([O-])c1ccccc1N=C=S
inactive: [1] 9.5% | [2] -10.3% | [3] -4.05% | [4] -36% | [5] -9.85% | [6] -17.7%

CCOC(=O)C1(C(=O)OCC)CC(CCC#N)(CCC#N)C(=O)C(CCC#N)(CCC#N)C1
inactive: [1] -2.15% | [2] -5.5% | [3] 1.55% | [4] -3.1% | [5] -11.4% | [6] -26.8%

COC(=O)C1C(c2ccccc2)C1(C#N)C#N (stereo not given)
inactive: [1] -42.5% | [2] 2.55% | [3] -1% | [4] -25.6% | [5] -5.55% | [6] 3.3%

Cc1ncc2c(n1)NC(c1ccc([N+](=O)[O-])cc1)NC2 (stereo not given)
inactive: [1] 0.45% | [2] -2.9% | [3] -16.6% | [4] -3.7% | [5] 14.7% | [6] -1.7%

CC(O)C1NC(=S)N(c2ccccc2)C1=O (stereo not given)
inactive: [1] 17.4% | [2] 21% | [3] 20.8% | [4] -20.2% | [5] -14.4% | [6] 46%

CC/C(=N\N=C(/CC)c1cccs1)c1cccs1
inactive: [1] 25.5% | [2] -6.4% | [3] -10.7% | [4] 3.35% | [5] 13.1% | [6] -3.75%

CC(/C=N/N(C)C1=NCCCCN1)=N/N(C)C1=NCCCCN1
inactive: [1] 23.9% | [2] 12.7% | [3] 18.5% | [4] -21.6% | [5] -2.5% | [6] 29.4%

CC(O)C(=O)N(CCO)CCO (stereo not given)
inactive: [1] -5.4% | [2] -21.9% | [3] -13.4% | [4] -35.8% | [5] 3.5% | [6] 10.3%

C=CC1=C(C)C2=NC1=CC1=NC(=CC3=C(C)C4=C(O)C(C(=O)OC)C(=C5NC(=C2)C(C)C5CCC(=O)OC/C=C(\C)CCCC(C)CCCC(C)CCCC(C)C)C4=N3)C(CC)=C1C (stereo not given)
inactive: [1] -17.7% | [2] -33.4% | [3] -49.8% | [4] 3.4% | [5] -29.1% | [6] -20.9%

CCOC(=O)CCC(C(=O)OCC)c1nc2ccccc2[nH]c1=O (stereo not given)
inactive: [1] 12.6% | [2] 11.9% | [3] 12.6% | [4] -2.75% | [5] 14.1% | [6] 14.2%

CN(C)Cc1ccccc1COC(=O)/C=C/c1ccccc1
inactive: [1] 11.3% | [2] 7.5% | [3] 8.8% | [4] 10.1% | [5] 7.4% | [6] 8.95%

CC(C)=C/C(C)=N/NC(N)=O
inactive: [1] 7.9% | [2] -4.55% | [3] -24.3% | [4] -19.1% | [5] -19.8% | [6] -32.2%

C[N+]1=CN(c2ccc(Cl)cc2)Cc2cc(Cl)ccc21
inactive: [1] 31.1% | [2] -12.1% | [3] 25.6% | [4] 13.4% | [5] 40.1% | [6] 34%

Cc1ccc(-c2cc(=O)c(=O)[nH][nH]2)cc1
inactive: [1] -12.5% | [2] 22.1% | [3] -11.6% | [4] 4.85% | [5] -13.7% | [6] 27.2%

N=C(N)c1nc2ccccc2s1
inactive: [1] 6.2% | [2] -13.5% | [3] 17.4% | [4] 7.65% | [5] 24% | [6] 5.3%

CC(=O)N1C(Nc2ccccc2)CCN1c1ccccc1 (stereo not given)
inactive: [1] -24.2% | [2] -31.5% | [3] -14.1% | [4] 10.9% | [5] 2.05% | [6] -8.35%

COc1ccc(/C=C(/C#N)C(N)=O)c(OC)c1
inactive: [1] 1.85% | [2] -15.8% | [3] -34.1% | [4] -34.9% | [5] -31.8% | [6] 2.55%

Fc1ccc(NC(=S)NCCN2CCCC2)cc1
inactive: [1] 3.9% | [2] 34.2% | [3] 8.1% | [4] 3.75% | [5] 12.8% | [6] -4.3%

NCCCCCOCCCCCN
inactive: [1] 3.4% | [2] -0.25% | [3] -7% | [4] -8.1% | [5] 3.8% | [6] -1.65%

N#CCC(=O)N/N=C(\C#N)c1ccccc1
inactive: [1] 8.65% | [2] 1.95% | [3] 0.55% | [4] -51.9% | [5] -18.1% | [6] 0.75%

CSCCC(N)C(=O)NC(CCSC)C(=O)O (stereo not drawn) (H-Met-Met-OH; configuration not given here)
inactive: [1] -12% | [2] -21.4% | [3] 2.4% | [4] -25.1% | [5] -8.95% | [6] -5.7%

Brc1ccc[n+](CCc2ccccc2)c1
inactive: [1] -2.7% | [2] 15.1% | [3] -6.7% | [4] 7.75% | [5] 5.7% | [6] 9.5%

COC(=O)c1nnn(-c2ccc(Cl)cc2Cl)c1N
inactive: [1] -6.35% | [2] -18% | [3] -14.6% | [4] 6.3% | [5] -19.3% | [6] 14%

NC(Cc1ccc(O)cc1)C(=O)OCc1ccccc1 (stereo not given)
inactive: [1] -6.45% | [2] 0.5% | [3] 15.1% | [4] -11.2% | [5] 34.2% | [6] -3.75%

CSC(=S)n1nc(-c2cccs2)c(N=Nc2ccc([N+](=O)[O-])cc2)c1C(F)(F)F
inactive: [1] 19.1% | [2] -3.75% | [3] 19.9% | [4] 12.2% | [5] 3.8% | [6] 0.85%
